Source: the supplement of paper PMC10849652
Of roughly 7,900 targets only a part is listed; those with a hit were picked by preference. About 0.6% of all pairs of compound and target were hits. Unmarked numbers belong to inactive results.

Columns and labels:
Assay in all cases: log2 fold change, soluble protein after heating vs DMSO (PISA); higher = thermal stabilisation; K562 cells, 10 uM, 30 min; active = over 0.2 and 3.5 SD of the protein, either way, in both replicates (recomputed)
[1] = compound: C#Cc1cccc(Nc2ncnc3cc(OCCOC)c(OCCOC)cc23)c1 [erlotinib]
Procedure, shortened: (§1)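 Thermal stability values are relative to control samples and come from duplicates. They are expressed as log2 fold changes. For measurement, K562 cells (2×10^6 cells/mL) received 10 μM compound for 30 min, and aliquots were heated for 3 min over 48°C-58°C, pooled, and extracted at 4°C in PBS with 0.5% NP-40. Soluble protein, the supernatant after 21,000xg for 90 min, was quantified by TMTpro 16plex LC-MS/MS with equalised channel sums.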

[2] = compound: C/C(=N\NC(=O)C1=CC(=CC=C1)S(=O)(=O)N2CCOCC2)/C3=C(C=CC(=C3)Cl)O
Procedure, shortened: as §1

[3] = compound: C1=CC(=C(C=C1Cl)C2=NC3=NC=CN=C3C(=N2)NC4=CC=NC=C4)F
Procedure, shortened: as §1

[4] = compound: C1=CC(=CC=C1C2=NC3=C(N2)C=C(C=C3)C(=O)N)OC4=CC=C(C=C4)Cl
Procedure, shortened: as §1

[5] = compound: C1=CC2=C(C=CC(=C2)/C=C\3/C(=O)NC(=NCC4=CC=CS4)S3)N=C1
Procedure, shortened: as §1

[6] = compound: C1=CC2=NC=CN=C2C=C1/C=C/3\C(=O)NC(=O)S3
Procedure, shortened: as §1

[7] = compound: C1=CC=C(C=C1)C2=NC(=C(N2)C3=CC=NC=C3)C4=CC(=C(C=C4)Cl)O
Procedure, shortened: as §1

[8] = compound: C1=CC=C2C(=C1)C3=NNC4=CC=CC(=C43)C2=O
Procedure, shortened: as §1

[9] = compound: C1CCN(C1)C(=O)NC2=CC=CC(=C2)NC3=NC=C(C(=N3)NCCC4=CN=CN4)Br
Procedure, shortened: as §1

[10] = compound: C1CN(CCC1(CC2=CC=C(C=C2)Cl)N)C3=NC=NC4=C3C=CN4
Procedure, shortened: as §1

[11] = compound: C1COCCN1CCN2C3=CC=CC=C3N=C2NC(=O)C4=CC(=CC=C4)[N+](=O)[O-] [IRAK-1-4 Inhibitor I]
Procedure, shortened: as §1

[12] = compound: C=CC(=O)N1CCC[C@@H](n2nc(-c3ccc(Oc4ccccc4)cc3)c3c(N)ncnc32)C1 [ibrutinib]
Procedure, shortened: as §1

[13] = compound: CC(=O)c1cnc2ccc(-c3cc(Cl)c(O)c(Cl)c3)nc2c1N[C@H]1CC[C@H](CN(C)C)CC1
Procedure, shortened: as §1

[14] = compound: CC(C)(C)Cn1c(N)nc2ccc(-c3[nH]c(C(C)(C)C)nc3-c3ccc(F)cc3)nc21 [ralimetinib]
Procedure, shortened: as §1

[15] = compound: CC(C)(O)CC(=O)NCCn1ccc2ncnc(Nc3ccc(Oc4cccc(C(F)(F)F)c4)c(Cl)c3)c21
Procedure, shortened: as §1

[16] = compound: CC(C)C1=C2N=C(C=C(N2N=C1)NCC3=CC=CC=C3)NCCCCCCN
Procedure, shortened: as §1

[17] = compound: CC(C)C[C@@H](C=O)NC(=O)[C@H](CC(C)C)NC(=O)[C@H](CC(C)C)NC(=O)OCc1ccccc1
Procedure, shortened: as §1

[18] = compound: CC(C)N(C[C@H]1O[C@@H](n2cnc3c(N)ncnc32)[C@H](O)[C@@H]1O)[C@H]1C[C@@H](CCc2nc3cc(C(C)(C)C)ccc3[nH]2)C1 [pinometostat]
Procedure, shortened: as §1

[19] = compound: CC1=C(C(CC(=O)N1)C2=CC=C(C=C2)C(F)(F)F)C(=O)NC3=C(C=C4C(=C3)C=NN4)F
Procedure, shortened: as §1

[20] = compound: CC1=C(C2=C(C=C1)C(=O)C3=CC=CC=C3N2CCCN)C
Procedure, shortened: as §1

UniProt Q6VEQ5, sequence (Q6VEQ5 whole entry, looked up): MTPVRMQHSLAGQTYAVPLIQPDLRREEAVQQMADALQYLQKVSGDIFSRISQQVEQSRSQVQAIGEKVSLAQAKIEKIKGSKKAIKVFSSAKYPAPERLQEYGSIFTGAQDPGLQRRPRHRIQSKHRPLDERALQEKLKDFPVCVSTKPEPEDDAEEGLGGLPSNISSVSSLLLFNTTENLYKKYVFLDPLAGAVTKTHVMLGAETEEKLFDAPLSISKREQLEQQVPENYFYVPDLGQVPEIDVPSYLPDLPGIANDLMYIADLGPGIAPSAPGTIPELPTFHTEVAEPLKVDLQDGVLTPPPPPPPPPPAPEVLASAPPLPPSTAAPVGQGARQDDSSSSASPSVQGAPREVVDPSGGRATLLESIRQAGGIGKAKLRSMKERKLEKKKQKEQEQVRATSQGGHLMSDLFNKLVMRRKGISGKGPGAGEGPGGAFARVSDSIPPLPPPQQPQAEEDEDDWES
UniProt Q9BZI7, sequence (Q9BZI7 whole entry, looked up): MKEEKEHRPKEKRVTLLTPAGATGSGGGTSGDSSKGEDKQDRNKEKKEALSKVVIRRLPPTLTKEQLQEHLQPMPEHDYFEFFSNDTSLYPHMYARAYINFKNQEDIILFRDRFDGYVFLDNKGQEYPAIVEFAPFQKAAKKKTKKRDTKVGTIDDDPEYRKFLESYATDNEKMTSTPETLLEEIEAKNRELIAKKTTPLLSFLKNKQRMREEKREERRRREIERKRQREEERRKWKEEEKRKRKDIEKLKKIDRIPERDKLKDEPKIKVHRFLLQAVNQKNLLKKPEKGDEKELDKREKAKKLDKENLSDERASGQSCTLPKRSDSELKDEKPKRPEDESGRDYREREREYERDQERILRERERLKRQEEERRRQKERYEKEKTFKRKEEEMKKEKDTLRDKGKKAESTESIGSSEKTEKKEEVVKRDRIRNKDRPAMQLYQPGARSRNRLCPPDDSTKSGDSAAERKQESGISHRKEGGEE
UniProt A3KMH1, sequence (A3KMH1 whole entry, looked up): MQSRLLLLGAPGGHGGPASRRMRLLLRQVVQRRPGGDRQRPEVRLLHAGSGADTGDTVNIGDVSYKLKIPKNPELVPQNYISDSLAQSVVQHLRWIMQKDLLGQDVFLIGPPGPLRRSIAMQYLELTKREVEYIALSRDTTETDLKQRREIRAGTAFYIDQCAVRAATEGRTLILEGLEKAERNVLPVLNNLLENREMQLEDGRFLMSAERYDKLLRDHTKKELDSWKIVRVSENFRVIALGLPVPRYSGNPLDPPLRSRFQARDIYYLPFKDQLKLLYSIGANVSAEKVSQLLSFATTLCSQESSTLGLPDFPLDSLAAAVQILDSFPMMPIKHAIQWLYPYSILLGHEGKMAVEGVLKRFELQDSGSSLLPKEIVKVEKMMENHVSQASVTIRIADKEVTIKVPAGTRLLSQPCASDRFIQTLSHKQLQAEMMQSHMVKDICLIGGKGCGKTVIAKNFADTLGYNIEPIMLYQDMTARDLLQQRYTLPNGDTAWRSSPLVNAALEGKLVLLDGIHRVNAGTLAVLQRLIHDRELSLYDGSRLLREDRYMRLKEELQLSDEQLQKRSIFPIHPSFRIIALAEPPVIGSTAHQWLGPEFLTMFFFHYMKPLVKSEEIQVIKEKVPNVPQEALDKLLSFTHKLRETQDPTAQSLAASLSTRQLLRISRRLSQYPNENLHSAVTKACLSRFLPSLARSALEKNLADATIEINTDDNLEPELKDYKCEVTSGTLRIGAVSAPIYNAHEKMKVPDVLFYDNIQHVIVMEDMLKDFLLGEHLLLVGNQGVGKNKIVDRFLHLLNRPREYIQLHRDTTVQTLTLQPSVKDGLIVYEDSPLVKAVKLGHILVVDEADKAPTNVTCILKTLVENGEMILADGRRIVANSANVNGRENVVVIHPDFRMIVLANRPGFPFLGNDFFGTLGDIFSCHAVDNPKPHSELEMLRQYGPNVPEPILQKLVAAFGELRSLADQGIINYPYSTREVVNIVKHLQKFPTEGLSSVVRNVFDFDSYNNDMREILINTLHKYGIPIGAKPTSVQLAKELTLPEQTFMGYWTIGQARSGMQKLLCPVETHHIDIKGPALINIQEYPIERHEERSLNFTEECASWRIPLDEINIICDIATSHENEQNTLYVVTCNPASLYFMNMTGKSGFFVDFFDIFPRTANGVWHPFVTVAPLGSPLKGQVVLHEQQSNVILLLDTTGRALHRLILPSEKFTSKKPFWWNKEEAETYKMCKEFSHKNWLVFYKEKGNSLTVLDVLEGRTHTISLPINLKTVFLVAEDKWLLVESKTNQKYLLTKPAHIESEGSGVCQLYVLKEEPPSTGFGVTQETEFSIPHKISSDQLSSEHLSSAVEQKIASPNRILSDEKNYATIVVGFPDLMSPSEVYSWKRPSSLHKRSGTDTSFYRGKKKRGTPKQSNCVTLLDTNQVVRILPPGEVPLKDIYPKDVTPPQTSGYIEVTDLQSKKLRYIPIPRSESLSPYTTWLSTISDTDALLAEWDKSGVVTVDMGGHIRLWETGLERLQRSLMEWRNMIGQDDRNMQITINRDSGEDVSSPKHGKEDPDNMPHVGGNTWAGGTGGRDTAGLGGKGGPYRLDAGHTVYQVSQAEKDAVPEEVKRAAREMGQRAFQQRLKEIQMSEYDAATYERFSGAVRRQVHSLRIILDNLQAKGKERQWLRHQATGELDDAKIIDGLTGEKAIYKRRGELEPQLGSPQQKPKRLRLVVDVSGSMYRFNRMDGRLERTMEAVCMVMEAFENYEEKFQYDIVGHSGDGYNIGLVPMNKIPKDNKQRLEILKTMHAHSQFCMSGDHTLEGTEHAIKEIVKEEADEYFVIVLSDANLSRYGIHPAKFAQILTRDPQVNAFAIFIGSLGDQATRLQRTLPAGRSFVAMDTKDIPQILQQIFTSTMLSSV
UniProt Q16881, sequence (Q16881 whole entry, looked up): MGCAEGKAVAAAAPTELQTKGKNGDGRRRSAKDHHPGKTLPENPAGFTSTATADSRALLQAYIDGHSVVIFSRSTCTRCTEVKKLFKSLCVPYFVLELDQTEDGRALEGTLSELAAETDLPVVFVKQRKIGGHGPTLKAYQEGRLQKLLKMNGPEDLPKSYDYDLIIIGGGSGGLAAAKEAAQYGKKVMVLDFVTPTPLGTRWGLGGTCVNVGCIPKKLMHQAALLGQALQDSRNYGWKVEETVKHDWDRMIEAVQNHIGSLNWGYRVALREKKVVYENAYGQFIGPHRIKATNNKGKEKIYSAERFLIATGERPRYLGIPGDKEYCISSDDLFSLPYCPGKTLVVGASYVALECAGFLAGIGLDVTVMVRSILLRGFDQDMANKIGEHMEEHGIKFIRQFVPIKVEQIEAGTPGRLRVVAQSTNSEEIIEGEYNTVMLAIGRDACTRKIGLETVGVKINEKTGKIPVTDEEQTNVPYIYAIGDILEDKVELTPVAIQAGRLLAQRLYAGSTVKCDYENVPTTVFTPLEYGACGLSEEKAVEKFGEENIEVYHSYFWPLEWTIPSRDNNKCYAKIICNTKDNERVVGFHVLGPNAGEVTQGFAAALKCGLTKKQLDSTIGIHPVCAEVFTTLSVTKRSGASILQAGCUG
UniProt O43592, sequence (O43592 whole entry, looked up): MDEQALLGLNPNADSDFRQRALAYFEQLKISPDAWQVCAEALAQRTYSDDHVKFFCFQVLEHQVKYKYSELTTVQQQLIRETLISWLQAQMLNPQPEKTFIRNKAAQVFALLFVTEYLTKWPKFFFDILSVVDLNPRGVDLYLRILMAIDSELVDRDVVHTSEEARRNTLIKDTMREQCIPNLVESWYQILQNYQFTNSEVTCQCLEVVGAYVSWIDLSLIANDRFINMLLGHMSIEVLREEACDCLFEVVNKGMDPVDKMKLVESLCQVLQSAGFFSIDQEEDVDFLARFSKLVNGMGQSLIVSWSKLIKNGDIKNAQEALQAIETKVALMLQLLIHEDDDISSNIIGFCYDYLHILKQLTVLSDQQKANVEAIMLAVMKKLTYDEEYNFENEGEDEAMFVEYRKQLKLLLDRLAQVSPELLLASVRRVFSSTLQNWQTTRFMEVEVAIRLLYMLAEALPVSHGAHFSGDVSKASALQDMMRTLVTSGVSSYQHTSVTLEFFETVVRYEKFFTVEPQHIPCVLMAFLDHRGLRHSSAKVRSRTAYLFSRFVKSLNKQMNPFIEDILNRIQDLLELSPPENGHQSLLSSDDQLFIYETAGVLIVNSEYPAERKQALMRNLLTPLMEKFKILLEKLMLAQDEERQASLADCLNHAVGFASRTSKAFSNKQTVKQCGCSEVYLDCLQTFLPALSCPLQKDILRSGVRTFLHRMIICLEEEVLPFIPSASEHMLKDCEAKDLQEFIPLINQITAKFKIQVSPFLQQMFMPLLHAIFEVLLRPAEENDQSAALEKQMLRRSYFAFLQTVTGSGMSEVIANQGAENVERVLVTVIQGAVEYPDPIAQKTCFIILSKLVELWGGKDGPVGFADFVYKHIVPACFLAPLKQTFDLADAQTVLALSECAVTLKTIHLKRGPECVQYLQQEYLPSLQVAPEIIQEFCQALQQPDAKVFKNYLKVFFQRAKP
UniProt Q9UDW1, sequence (Q9UDW1 whole entry, looked up): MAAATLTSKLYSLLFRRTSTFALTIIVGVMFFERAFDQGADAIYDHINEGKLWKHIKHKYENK
UniProt Q9BV38, sequence (Q9BV38 whole entry, looked up): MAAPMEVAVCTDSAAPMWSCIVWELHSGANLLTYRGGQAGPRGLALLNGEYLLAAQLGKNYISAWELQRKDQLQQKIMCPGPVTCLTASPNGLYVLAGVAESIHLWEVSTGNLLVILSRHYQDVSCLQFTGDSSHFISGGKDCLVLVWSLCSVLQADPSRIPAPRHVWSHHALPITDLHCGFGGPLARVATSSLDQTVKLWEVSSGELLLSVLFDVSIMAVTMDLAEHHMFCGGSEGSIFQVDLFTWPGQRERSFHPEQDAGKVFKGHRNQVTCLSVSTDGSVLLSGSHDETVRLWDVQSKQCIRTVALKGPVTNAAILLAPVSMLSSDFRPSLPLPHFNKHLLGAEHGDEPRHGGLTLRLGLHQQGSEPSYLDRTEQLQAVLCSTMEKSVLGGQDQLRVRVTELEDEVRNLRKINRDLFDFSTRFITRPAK

Target | log2 fold change [1] | log2 fold change [2] | log2 fold change [3] | log2 fold change [4] | log2 fold change [5] | log2 fold change [6] | log2 fold change [7] | log2 fold change [8] | log2 fold change [9] | log2 fold change [10] | log2 fold change [11] | log2 fold change [12] | log2 fold change [13] | log2 fold change [14] | log2 fold change [15] | log2 fold change [16] | log2 fold change [17] | log2 fold change [18] | log2 fold change [19] | log2 fold change [20]
UQCR10 (UniProt Q9UDW1) | -0.026 | 0.056 | 0.069 | -0.023 | 0.034 | 0.014 | 0.046 | -0.003 | 0.006 | 0 | 0.036 | 0.019 | -0.077 | -0.05 | -0.056 | 0.031 | -0.127 | -0.016 | -0.008 | 0.057
XPNPEP1 isoform 3 (UniProt Q9NQW7) | -0.005 | -0.069 | 0.067 | 0.022 | 0.076 | -0.003 | 0.048 | 0.04 | 0 | 0.033 | 0.07 | -0.002 | -0.011 | -0.03 | -0.016 | -0.135 | -0.073 | -0.006 | -0.014 | 0.045
TOE1 (UniProt Q96GM8) | -0.029 | -0.151 | -0.267 | -0.056 | 0.002 | 0.005 | -0.05 | -0.035 | -0.021 | -0.107 | -0.15 | -0.031 | 0.089 | 0.012 | 0.005 | 0.042 | 0.09 | 0.077 | -0.067 | -0.228
WDR18 (UniProt Q9BV38) | 0.058 | 0.039 | 0.024 | -0.015 | -0.111 | 0.031 | -0.045 | 0.011 | -0.035 | 0.065 | -0.005 | -0.03 | -0.007 | 0.064 | 0.025 | 0.008 | -0.102 | 0.028 | 0.011 | -0.962 (active)
WEE1 (UniProt P30291) | 0.029 | -0.06 | -0.081 | 0.047 | -0.206 | 0.249 | -0.177 | 0.037 | -0.085 | -0.239 | 0.025 | 0.013 | -1.1 (active) | 0.037 | -0.034 | -0.019 | 0.296 | 0.066 | 0.05 | 0.263
TNFRSF10A (UniProt O00220) | -0.01 | -0.05 | -0.023 | -0.014 | 0.049 | -0.012 | -0.026 | 0.018 | -0.039 | -0.049 | 0.002 | 0.034 | -0.064 | -0.072 | -0.073 | 0.043 | 0.078 | -0.002 | -0.003 | 0.021
WASH2P (UniProt Q6VEQ5) | 0.005 | -0.02 | -0.084 | 0.003 | 0.041 | 0.038 | 0.014 | 0.011 | 0.117 | 0.013 | 0.001 | -0.049 | 0.052 | 0.022 | 0.048 | -0.234 (active) | 0.025 | -0.016 | -0.022 | 0.026
UPF3B (UniProt Q9BZI7) | -0.108 | -0.149 | -0.703 (active) | 0.088 | -0.053 | -0.072 | -0.019 | -0.016 | 0.117 | -0.097 | -0.099 | 0.158 | 0.265 | 0.27 | 0.057 | -0.02 | 0.19 | 0.394 | -0.002 | -0.183
VWA8 (UniProt A3KMH1) | 0.077 | 0.037 | 0.017 | -0.036 | 0.108 | 0.008 | 0.017 | 0.069 | -0.009 | 0.042 | 0.022 | -0.015 | -0.041 | 0.016 | -0.115 | -0.149 | -0.032 | -0.004 | 0.009 | 0.021
TXNRD1 (UniProt Q16881) | 0.021 | 0.049 | 0.057 | -0.006 | 0.009 | 0.074 | 0.027 | 0.019 | 0.005 | 0.046 | 0.064 | -0.035 | -0.062 | -0.088 | -0.049 | -0.013 | -0.03 | -0.042 | -0.011 | 0.077
TMEM263 (UniProt Q8WUH6) | 0.093 | 0.024 | 0.024 | -0.012 | 0.058 | -0.013 | 0.02 | -0.101 | 0.036 | 0.022 | 0.083 | 0 | 0.026 | -0.092 | -0.303 | -1.03 (active) | 0.029 | 0.001 | 0.092 | 0.037
TMEM70 (UniProt Q9BUB7) | -0.286 | 0.03 | 0.023 | 0.257 | 0.008 | -0.09 | -0.063 | -0.039 | -0.007 | 0.053 | 0.07 | 0.068 | -0.034 | -0.044 | -0.095 | 0.13 | 0.028 | 0.019 | -0.034 | 0.086
TUBAL3 (UniProt A6NHL2) | 0.092 | 0.096 | 0.099 | 0.018 | 0.048 | 0.004 | 0.031 | -0.034 | -0.046 | 0.145 | -0.046 | -0.005 | -0.039 | -0.044 | -0.047 | 0.003 | -0.102 | -0.108 | 0.11 | -0.094
TYW1 (UniProt Q9NV66) | -0.045 | 0.012 | 0.055 | 0.057 | 0.003 | 0.009 | 0.042 | 0.057 | -0.041 | 0.022 | -0.031 | -0.043 | -0.096 | 0.044 | 0 | 0.03 | -0.056 | 0.005 | -0.074 | 0.051
XPOT (UniProt O43592) | -0.035 | 0.069 | 0.005 | -0.058 | 0.037 | 0.065 | -0.047 | -0.026 | -0.005 | -0.088 | -0.035 | -0.061 | 0.064 | -0.079 | -0.146 | -0.345 (active) | 0.053 | 0.03 | 0.001 | 0.033
UBE2S (UniProt Q16763) | 0.01 | 0.064 | -0.025 | -0.021 | 0.052 | 0.014 | -0.008 | 0.014 | -0.02 | 0.029 | -0.065 | -0.035 | -0.037 | 0.03 | -0.034 | 0.018 | 0.125 | -0.05 | -0.004 | -0.055
